Measured values as given in the supplement of paper PMC6555819.

What was measured:
Test in all cases: PBM binding z-score (relative to random genomic background probes); higher = stronger binding; sequences stand for … in GC…GCGATTGACAGCGTAGAATGAAGG
[1] = tested on: FXR:RXRa (NR concentration 270 nM, RXRa partner concentration 90 nM)
Outline: (§1)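 On custom Agilent 4×180K arrays, double-stranded probes with 34-nt variable regions carried direct-repeat seeds, single-nucleotide variants, half-site ablations or random human genomic background. Ligand-free nuclear receptor dimers were applied for 1 h, and binding was read with antibodies against each partner (one per run). Binding z-scores come from regression-normalized fluorescence, with the random background probes as reference.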

[2] = tested on: LXRa:RXRa (NR concentration 270 nM, RXRa partner concentration 90 nM)
Outline: as §1

[3] = tested on: LXRa homodimer (NR concentration 270 nM)
Outline: as §1

[4] = tested on: LXRb:RXRa (NR concentration 270 nM, RXRa partner concentration 90 nM)
Outline: as §1

[5] = tested on: LXRb homodimer (NR concentration 270 nM)
Outline: as §1

[6] = tested on: PPARa:RXRa (NR concentration 270 nM, RXRa partner concentration 90 nM)
Outline: as §1

[7] = tested on: PPARg:RXRa (NR concentration 180 nM, RXRa partner concentration 90 nM)
Outline: as §1

[8] = tested on: PPARg:RXRa 270nM:90nM, anti-RXR (NR concentration 270 nM, RXRa partner concentration 90 nM)
Outline: as §1

[9] = tested on: PPARg:RXRa 30nM:10nM, anti-RXR (NR concentration 30 nM, RXRa partner concentration 10 nM)
Outline: as §1

[10] = tested on: PPARg:RXRa 90nM:30nM, anti-RXR (NR concentration 90 nM, RXRa partner concentration 30 nM)
Outline: as §1

[11] = tested on: PPARg:RXRa DBDmut IVT, anti-RXR (DBD mutation: RXRa K156A/R161A, NR concentration 270 nM, RXRa partner concentration 90 nM)
Outline: as §1

[12] = tested on: PPARg:RXRa IVT, anti-PPARg (NR concentration 270 nM, RXRa partner concentration 90 nM)
Outline: as §1

[13] = tested on: PPARg DBDmut:RXRa IVT, anti-PPARg (DBD mutation: PPARg1 K132A/R137A, NR concentration 270 nM, RXRa partner concentration 90 nM)
Outline: as §1

[14] = tested on: PPARg DBDmut IVT, anti-PPARg (DBD mutation: PPARg1 K132A/R137A, NR concentration 270 nM)
Outline: as §1

[15] = tested on: PPARg homodimer (NR concentration 180 nM)
Outline: as §1

[16] = tested on: PXR:RXRa (NR concentration 270 nM, RXRa partner concentration 90 nM)
Outline: as §1

[17] = tested on: PXR homodimer (NR concentration 270 nM)
Outline: as §1

[18] = tested on: RARa:RXR (NR concentration 270 nM, RXRa partner concentration 90 nM)
Outline: as §1

[19] = tested on: RARa homodimer (NR concentration 270 nM)
Outline: as §1

[20] = tested on: RARb:RXRa (NR concentration 270 nM, RXRa partner concentration 90 nM)
Outline: as §1

| Sequence | PBM binding z-score [1] | PBM binding z-score [2] | PBM binding z-score [3] | PBM binding z-score [4] | PBM binding z-score [5] | PBM binding z-score [6] | PBM binding z-score [7] | PBM binding z-score [8] | PBM binding z-score [9] | PBM binding z-score [10] | PBM binding z-score [11] | PBM binding z-score [12] | PBM binding z-score [13] | PBM binding z-score [14] | PBM binding z-score [15] | PBM binding z-score [16] | PBM binding z-score [17] | PBM binding z-score [18] | PBM binding z-score [19] | PBM binding z-score [20] |
| --- | --- | --- | --- | --- | --- | --- | --- | --- | --- | --- | --- | --- | --- | --- | --- | --- | --- | --- | --- | --- |
| GATACAAGGTCAAGGCCAGAGTACGCGTATTGAT | 7.16 | 5.44 | 1.37 | 4.03 | 0.481 | 5.49 | 5.86 | 5.56 | 2.28 | 4.41 | 3.92 | 4.69 | 1.01 | 0.226 | 2.18 | 3.85 | 0.847 | 4.27 | 0.975 | 5.35 |
| TCTGCTAGGTCAGTTGGTCAGCCAACGAGCTGCC | 0.772 | 0.762 | -0.677 | 0.196 | -0.0137 | 1.52 | 0.643 | 1.9 | 1.52 | 1.51 | 2.34 | 2.92 | 2.07 | 0.334 | 0.252 | 0.152 | -0.764 | 0.399 | -1.63 | 3.3 |
| TCTGCTAGGTCAGTTGGTCAGGTAACGAGCTGCC | 1.03 | 0.456 | -0.298 | 0.248 | 0.236 | 1.48 | 0.452 | 1.74 | 1.15 | 1.3 | 2.56 | 3.24 | 0.0917 | 0.385 | 0.478 | 0.0993 | -0.744 | 0.735 | -0.871 | 3.3 |
| CCTTACCGGTCACTGACAGGTTATAGCATTTGGA | 1.09 | 1.89 | 1.73 | 1.31 | 0.619 | 1.49 | 0.664 | 0.675 | 0.114 | 0.418 | 0.892 | 1.17 | 0.534 | 0.217 | 2.23 | 1.01 | 0.467 | 1.29 | 1.61 | 3.06 |
| ACTCAAAGTTCAGGACGAGGTAACGTAAAGCACG | 4.15 | 4.07 | 1.77 | 2.18 | 0.639 | 3.27 | 1.61 | 1.86 | 0.747 | 1.23 | 0.133 | 0.996 | 0.541 | 0.409 | 2.29 | 3.09 | 1.46 | 2.81 | 0.77 | 4.52 |
| TCTGCTAGGTCAACGATGGTAAGCTAATCTGCTA | 3.07 | 2.01 | -0.518 | 1.4 | -0.543 | 2.85 | 2.51 | 3.09 | 1.65 | 2.31 | 4.18 | 4.18 | 0.49 | -0.213 | 0.663 | 0.925 | -1.17 | 1.92 | -1 | 4.03 |
| TAGCCTAGGTCAGATCGGGCAAGTATACGCTATA | 1.87 | 1.1 | -0.305 | 0.779 | -0.322 | 1.74 | 0.654 | 0.623 | -0.284 | 0.343 | 0.264 | 1.08 | -0.209 | -0.848 | -0.0891 | 0.344 | -0.431 | 1.06 | -0.377 | 2.99 |
| AGAATGAGGTTACCTAAGATCAGGGAAACGCTTG | 1.57 | 6.42 | -0.328 | 3.4 | -0.272 | 3.36 | 2.39 | 2.16 | 0.68 | 1.55 | 2.92 | 2.93 | 1.22 | 0.151 | 1.06 | 1.67 | 0.241 | 2.62 | -0.231 | 1.95 |
| GCGACTGGGGCATCAGTAGGTTACCATAACTTAA | -0.329 | -0.299 | -0.273 | 0.586 | -0.678 | 1.55 | 1.69 | 1.5 | 0.0376 | 0.86 | 4.06 | 4.04 | -0.43 | -0.245 | 0.247 | 0.02 | -0.313 | 0.416 | -0.569 | 0.805 |
| ACTCACGGGTCAACGAGGTTATAGCACGCGTATA | 6.65 | 4.67 | 0.969 | 4.03 | 0.564 | 5.34 | 4.39 | 4.55 | 1.72 | 3.08 | 1.79 | 2.88 | 0.756 | 1.16 | 4.09 | 5.33 | 4.27 | 5.51 | 1.43 | 4.27 |
| GGAACGAGGGCAAGTTGATAGCAGAGTTTGATGG | 1.07 | 0.522 | -0.269 | 0.278 | -0.586 | 1.74 | 1.19 | 1.03 | -0.0238 | 0.39 | 3.78 | 2.54 | -0.0364 | -0.551 | 0.361 | 0.937 | 0.84 | 0.145 | -0.166 | 2.63 |
| GCTGGCAGGCCATTTGGGTCACTCAATGACGGGC | 0.108 | 0.0335 | -0.419 | -0.156 | -0.843 | 1.3 | 0.526 | 0.786 | -0.361 | 0.136 | 0.621 | 1.63 | -1.06 | -1.22 | -0.317 | 0.654 | 0.117 | 0.679 | -0.882 | 1.63 |
| TCATATAGGTAATGCAGGTGAAAGTCGGCATCTA | 0.698 | 0.973 | 0.228 | 0.199 | -0.224 | 2.23 | 1.65 | 2.58 | 3.86 | 2.86 | 4.18 | 4.3 | 0.872 | 1.17 | 0.782 | 0.415 | 0.211 | 0.602 | 0.52 | 0.41 |
| TCATATAGGTAAAAGGTGAATGTCGGTGTGGTAA | 1.81 | 1.79 | 0.481 | 1.93 | 0.156 | 5.2 | 8.83 | 8.55 | 8.35 | 9.06 | 5.52 | 5.08 | 1.42 | 1.7 | 1.98 | 1.71 | 0.679 | 2.97 | 1.84 | 1.86 |
